Results on twelve compounds are retold here after PubChem BioAssay AID1041 (National Center for Advancing Translational Sciences (NCATS), 2008).

Unmarked numbers belong to inactive results. The source made the active and inactive calls.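 The calls were made as follows: active = compound lifting p16 RNA above DMSO-treated cells by a clear fold change, a shift of a few PCR cycles; inactive = the rest, including any drop in level.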

A short description of the test: p16 Derepression/Induction Secondary Assay for qHTS Assay for Epigenetic Modulators. Conditions: H358 cells, p16 mRNA RT-qPCR, 72 h; active compounds read high. An excerpt: NIH Molecular Libraries Screening Centers Network [MLSCN] NIH Chemical Genomics Center [NCGC] MLSCN Grant: 1 X01 MH079860-01 Assay Provider: Elisabeth D. Martinez, University of Texas SW Medical Center NCGC Assay Overview: This secondary assay characterizes selected actives identified in the qHTS of the Locus Derepression (LDR) assay (PubChem AID 597). The LDR assay detects the derepression of a GFP reporter that is stably integrated in a region of the genome of murine c127i mammary cells that is presumably silenced. Compounds that cause derepression of the locus to express GFP are identified by enumerating GFP positive cells using a laser-scanning microplate cytometer. Selected LDR actives were assayed for the induction of p16 gene expression, a gene silenced by dense methylation of its promoter. Treatment of cells with DNA methyltransferase inhibitors like 5-azadeoxycytidine induce p16 gene expression. Compounds active in this assay may affect components involved in DNA methylation or gene transcription.
NCGC Assay Protocol Summary Exponentially growing H358 non-small cell lung cancer cells were treated daily with fresh media containing the indicated concentrations of compounds for 72 hr. Cellular RNA was extracted, quantified, DNAse treated and reverse transcribed. The resulting cDNA was amplified in TaqMan real time quantitative PCR assays (Applied Biosystems) containing validated primers specific for p16 (Hs00233365_m1). Reactions were performed on an ABI Prism 7900HT, with an initial 2 min preincubation at 50 C, followed by 10 min at 95 C and then 40 cycles of 95 C for 15 seconds and 60 C for 1 min. GAPDH and 18S ribosomal RNA were used as references. Gene expression was measured by fold-induction over control DMSO-treated samples (36-37 average cycle time). Increases corresponded to at least 2-3 cycle time differences over DMSO controls, which were in the measurable range. Decreases in expression were considered insignificant as measurement of the DMSO samples were at the low limit of detection. Reactions were run in triplicate and error bars represent standard deviations. For further details, see R.L. Johnson, W. Huang, A. Jadhav, C.P. Austin, J. Inglese, E.D. Martinez, A Quantitative High-Throughput Screen Identifies Potential Epigenetic Modulators of Gene Expression, Analytical Biochemistry (2007), doi: 10.1016/j.ab.2007.12.028
For orientation: Quantitative high-throughput screening tests each substance at several concentrations.
For `CC(C)C(=O)NC(c1ccco1)c1cc([N+](=O)[O-])c2cccnc2c1O` (configuration not stated), the fold change is 2.
For `Nc1ncn([C@H]2C[C@H](O)[C@@H](CO)O2)c(=O)n1` the value was 351 (active).
`CC(C)C(=O)NC(c1ccc(N(C)C)cc1)c1ccc2cccnc2c1O` (configuration not stated): the fold change is 0.4.
`CCN1CSC(=S)N(CC)C1`: the fold change is 1.
Turning to `O=Nc1ccc(O)c2ncccc12`, the fold change is 2.
`O=C(CSc1cccc2cccnc12)N1CCCC1`: the fold change was 1.
With `CN1CCN(Cc2cc(Cl)c3cccnc3c2O)CC1`, the fold change was 1.
For `CC(/C=C/C(=O)NO)=C\[C@@H](C)C(=O)c1ccc(N(C)C)cc1` the value was 1; for `CC(C)C(=O)NC(c1ccco1)c1ccc2cccnc2c1O` (configuration not stated), 1.
As for `CN(C)C(=O)CSc1cccc2cccnc12`, the fold change is 0.4.
Turning to `O=C(CSc1cccc2cccnc12)NCc1ccccc1`, the fold change was 1.
For the compound `COc1ccc(C(NC(=O)C(C)C)c2ccc3cccnc3c2O)cc1` (configuration not stated), the fold change is 1.
